In the supplement of paper PMC7156485 one finds cell number and H1.0 immunofluorescence intensity data, which are given here for 21 compounds.

Conditions in all cases: concentration: 10 µM; 24 h
For experiment [1], the system named is HCC1569. Description: cell number relative to DMSO (% of DMSO); higher = more cells (less growth inhibition / toxicity). In a few lines: (§1)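 After 24 h at 37 °C with compounds at 10 µM, in triplicate, HCC1569 and TDF cells were fixed with 3.7% formaldehyde. Immunostaining used a rabbit anti-H1.0 antibody and an AlexaFluor 647 secondary, with DAPI, and six fields per well were imaged at ×10. H1.0 nuclear intensity or cell number is presented as percent of the plate control, from the median of replicates, with HCC1569 values smoothed for positional effects.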

The test system of experiment [2] is TDF. The experiment is described as above. In a few lines: as §1
The test system of experiment [3] is TDF. Description: H1.0 immunofluorescence intensity relative to DMSO (% of DMSO); higher = stronger H1.0 induction, active = 120 or more. In a few lines: as §1
The subject of experiment [4] is HCC1569. Briefly: H1.0 immunofluorescence intensity relative to DMSO (% of DMSO); higher = stronger H1.0 induction, active = 140 or more. In outline:
as §1

SMILES strings stand for the structures. ± gives the standard deviation of the averaged measurements.
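Wherever H1.0 immunofluorescence intensity relative to DMSO is given: TDF is a line of transformed human dermal fibroblasts of mesenchymal origin.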
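Wherever cell number relative to DMSO is given: TDF denotes transformed human dermal fibroblasts of mesenchymal origin.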

Turning to `O=c1cc(-c2ccccc2)oc2cc(O)c(O)cc12` [6,7-Dihydroxyflavone], the cell number with HCC1569 [1] is 102; in the experiment on TDF [2] it was 96.3. Also, the H1.0 immunofluorescence intensity is 98.5 (inactive) with TDF [3] and 101 (inactive) in the experiment on HCC1569 [4].
The matching figures for `CC(=O)NCCc1c[nH]c2ccc(O)cc12` [N-Acetyl-5-hydroxytryptamine]: 101, 101, 93.3 (inactive) and 87.2 (inactive).
Regarding `CCCCCC(=O)C=CC1C(O)CC(O)C1CC=CCCCC(=O)O` (centres undefined) [15-keto-prostaglandin F2a], the cell number worked out at 101 in the experiment with HCC1569 [1] and 108 in the experiment with TDF [2]. For the same compound, the results for the H1.0 immunofluorescence intensity with TDF [3] and in the experiment with HCC1569 [4] were 92.9 (inactive) and 103 (inactive), respectively.
The matching figures for `O=C(CCCN1CCN(c2ccccn2)CC1)c1ccc(F)cc1` [Azaperone]: 98.6, 112, 96.7 (inactive) and 103 (inactive).
`CC(=O)Oc1ccccc1C(=O)Oc1ccc(CO[N+](=O)[O-])cc1` [4-[(nitrooxy)methyl]phenyl 2-(acetyloxy)benzoate]: the cell number in the experiment on HCC1569 [1] came out at 50.1; in the experiment with TDF [2], 66.5. For the same compound, the H1.0 immunofluorescence intensity was 110 (inactive) in the experiment with TDF [3] and 143 (active) in the experiment on HCC1569 [4].
The matching figures for `CCCCCCCCCCCCCCCC(=O)OCC(COP(=O)(O)O)OC(=O)CCCCCCCCCCCCCCC` (centres undefined) [Dipalmitoylphosphatidic acid]: 94.8, 107, 89.8 (inactive) and 107 (inactive).
The matching figures for `COc1cc2c(cc1OC)C(=O)C(CC1CCN(Cc3ccccc3)CC1)C2.Cl.Cl` (centres undefined) [Donepezil.HCl]: 101, 114, 95.8 (inactive) and 105 (inactive).
Turning to `CCc1cc(CCC2(C3CCCC3)CC(O)=C(Cc3nc4nc(C)cc(C)n4n3)C(=O)O2)cc(CC)n1` (centres undefined), the cell number came out at 97.3 in the experiment on HCC1569 [1] and 106 with TDF [2]. For the same compound, the H1.0 immunofluorescence intensity in the experiment on TDF [3] is 87.6 (inactive); with HCC1569 [4], 104 (inactive).
With `COc1cc(C=C(C#N)C(=O)c2ccc(O)c(O)c2)cc(I)c1O` [I-OMe-Tyrphostin AG 538], the cell number in the experiment on HCC1569 [1] was 97.2; in the experiment on TDF [2], 102. For the same compound, the figures for the H1.0 immunofluorescence intensity in the experiment with TDF [3] and in the experiment on HCC1569 [4] were 102 (inactive) and 106 (inactive), respectively.
In the same order, the values of `COC1C(OC(=O)c2ccc(C)[nH]2)C(O)C(Oc2ccc3c(O)c(NC(=O)c4c[nH]c(C(=O)Nc5c(O)c6ccc(OC7OC(C)(C)C(OC)C(OC(=O)c8ccc(C)[nH]8)C7O)c(C)c6oc5=O)c4C)c(=O)oc3c2C)OC1(C)C` (centres undefined) [Coumermycin A1] are 94.7, 100, 93.5 (inactive) and 101 (inactive).
The matching figures for `O=C1C(=O)C(c2ccc(O)c(O)c2)Oc2cc(O)cc(O)c21` (centres undefined) [2-(3,4-dihydroxyphenyl)-3,5,7-trihydroxy-4H-chromen-4-one]: 81.2, 74.4, 103 (inactive) and 158 (active).
In the same order, the values of `COc1cc2c(c(OC)c1OC)-c1c(cc3c(c1OC)OCO3)C[C@H](C)[C@@](C)(O)C2` are 97.6, 95.4, 96.3 (inactive) and 101 (inactive).
With `O=C1NC(=O)C(c2cn(CCCO)c3ncccc23)=C1c1cnccn1` [GSK-3b Inhibitor XI], the cell number in the experiment on HCC1569 [1] was determined as 106; in the experiment with TDF [2], 119. Besides, the H1.0 immunofluorescence intensity in the experiment with TDF [3] is 88.7 (inactive); in the experiment with HCC1569 [4], 116 (inactive).
The matching figures for `C[N+](C)(C)CC=O.[Cl-]` [Betaine aldehyde chloride]: 104, 115, 94.6 (inactive) and 83.1 (inactive).
In the same order, the values of `CC1C(=O)OC2CC34C5CC(C(C)(C)C)C36C(OC(=O)C6O)OC4(C(=O)O5)C21O` (centres undefined) [Ginkgolide A] are 99.6 ± 1.2, 99 ± 3, 92.3 (inactive) and 95.8 (inactive).
Turning to `Cl.Cl.Nc1nccc(-c2c(-c3ccc(F)cc3)ncn2C2CCCCC2)n1`, the figures for the cell number in the experiment on HCC1569 [1] and in the experiment with TDF [2] were 80.6 and 92.2, respectively. In addition, the H1.0 immunofluorescence intensity is 79.8 (inactive) in the experiment with TDF [3] and 130 (inactive) in the experiment with HCC1569 [4].
The matching figures for `CC1(NC(=O)CBr)CCC(C(C)(C)NCC(O)COc2cccc3[nH]ccc23)CC1` (racemic): 95.8, 98.3, 93.2 (inactive) and 103 (inactive).
For `Cl.Cn1c(=O)c(Oc2ccc(F)cc2F)cc2cnc(NC3CCOCC3)nc21`, the cell number in the experiment with HCC1569 [1] was 99.9; with TDF [2], 99.2. Moreover, the H1.0 immunofluorescence intensity is 89 (inactive) in the experiment with TDF [3] and 102 (inactive) in the experiment with HCC1569 [4].
With `CC(C)C(CO)Nc1nc(Nc2ccc(C(=O)O)c(Cl)c2)c2ncn(C(C)C)c2n1` (centres undefined), the cell number in the experiment with HCC1569 [1] was determined as 100; in the experiment with TDF [2], 112. The results for the H1.0 immunofluorescence intensity in the experiment on TDF [3] and in the experiment on HCC1569 [4] were 96.7 (inactive) and 115 (inactive), respectively.
In the same order, the values of `CCC12CCCN3CCc4c(n(c5ccccc45)C(O)(C(=O)OC)C1)C32` (centres undefined) [Vincamine] are 101, 95.8, 102 (inactive) and 86.2 (inactive).
In the same order, the values of `CCCCCCCCCCCC=CC(C)(C)C=CCCCC(=O)O` [7,7-Dimethyleicosadienoic acid] are 105 ± 6.3, 99.5 ± 3.4, 99 (inactive) and 95.5 (inactive).
